High-throughput results from PubChem BioAssay.
14-3-3 Bad PPI: disrupts binding of bovine 14-3-3 zeta to phospho-Bad peptide; TR-FRET 14-3-3zeta/Dy647-pBad peptide displacement, 1 h; inhibition, % at 21.7 µM; actives 0.71% (n = 220,000); AID 781;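 active = inhibition above about 70%, limit read from the data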;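 also: 0% = full 14-3-3 plus peptide FRET controls and 100% = background without 14-3-3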
Target sequence (P63103 whole entry, looked up): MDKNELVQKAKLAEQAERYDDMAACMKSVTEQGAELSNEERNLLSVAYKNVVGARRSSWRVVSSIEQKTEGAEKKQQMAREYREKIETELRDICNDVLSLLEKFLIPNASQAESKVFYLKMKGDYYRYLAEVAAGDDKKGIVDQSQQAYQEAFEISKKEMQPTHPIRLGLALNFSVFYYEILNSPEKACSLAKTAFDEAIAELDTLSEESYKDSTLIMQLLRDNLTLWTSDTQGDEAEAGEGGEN
Mcl1 Noxa PPI: Mcl-1/Noxa interaction inhibition; TR-FRET Mcl-1/Noxa peptide binding, 2 h; inhibition, % at 21.7 µM; Q07820; AID 1022; actives 1.5% (n = 220,000);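 active = compounds that cut the protein-peptide binding signal by more than 50% relative to plate controls in a single-dose test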;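 also: His-tagged Mcl-1 with rhodamine Noxa BH3 peptide and terbium anti-His antibody; 0% = Mcl-1 plus Noxa peptide wells and 100% = peptide-only wells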
Target sequence (Q07820 whole entry, looked up): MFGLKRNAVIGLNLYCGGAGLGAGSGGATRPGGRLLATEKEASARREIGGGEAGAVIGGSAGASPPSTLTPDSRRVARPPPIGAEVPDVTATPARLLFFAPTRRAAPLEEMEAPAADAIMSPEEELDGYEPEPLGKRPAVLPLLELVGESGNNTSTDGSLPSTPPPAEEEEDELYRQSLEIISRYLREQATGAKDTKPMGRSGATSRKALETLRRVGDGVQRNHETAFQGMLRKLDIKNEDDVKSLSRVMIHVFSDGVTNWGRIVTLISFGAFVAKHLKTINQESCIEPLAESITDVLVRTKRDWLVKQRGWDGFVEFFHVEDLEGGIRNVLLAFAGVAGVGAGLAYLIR
Bim-Mcl-1: disrupts Bim peptide binding to human Mcl-1 | inhibition, % at 10 µM | Q07820 | AID 1009 | actives 0.1% (n = 190,000) | Bead-based flow cytometry, Bim peptide-Mcl-1 binding; in the data active = inhibition above about 40%;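 also: 0% = no compound tracer wells and 100% = peptide blocker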
p47phox inh: inhibitors of human p47phox binding; p47phox/p22phox peptide binding, fluorescence polarization, 2 h; inhibition, % at 24.7 µM; actives 0.53% (n = 220,000); P14598;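 active = inhibition above about 30%, limit read from the data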;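 also: 0% = p47phox with labelled peptide and 100% = labelled peptide alone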
Mcl1-Bid inh: Mcl-1/Bid interaction inhibition | TR-FRET Mcl-1/Bid-Dy647 peptide binding, 1536-well | inhibition, % at 21.7 µM | actives 0.97% (n = 220,000) | AID 1021;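 active = compounds that cut the binding signal by more than half at the single screening dose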;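 also: His-tagged Mcl-1 with europium anti-His antibody binding Bid BH3 peptide; 0% = Mcl-1 plus peptide wells and 100% = peptide-only wells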
Starred values were filed as active, the others as inactive; nt = no result given; [ ] = dose if it differs, or a comment. Rows were chosen to be rich in hits. Some 3.2% of all compounds tested hit in one or more screens of this group.

SMILES	14-3-3 Bad PPI	Mcl1 Noxa PPI	Bim-Mcl-1	p47phox inh	Mcl1-Bid inh
CC(O)CNCCOc1ccccc1OCc1ccccc1 (centres undefined)	45	29	0	-3	13
Cc1cccc(N=C2NC(=O)/C(=C/C=C/c3ccco3)S2)c1C	4	114*	7	-23	92*
COc1ccccc1CN1C[C@@H]2C[C@@H](c3cccc(C)c3)N3CCC[C@@]23C1=O	-5	2	0	-4	-18
Cc1ccccc1OCCCN1CCCC1	76*	1	0	-4	27
COc1ccc(NC(=O)CCn2nc(C)cc2C)cc1	-13	7	-1	56*	2
COc1ccc(CN2C(=O)c3ccccc3C2C(=O)NC2CCCCCC2)c(OC)c1 (centres undefined)	-5	8	-2	-3	-6
CN1C(=O)CC(N2CCN(c3ccc(Cl)c(Cl)c3)CC2)C1=O (centres undefined)	-4	-2	-1	-38	-22
COc1cc(/C=C/C(=O)c2ccc(NS(=O)(=O)c3ccc(C)cc3)cc2)cc(OC)c1O	2	56*	4	-52	4
O=C(NC(=S)N1CCCc2ccccc21)c1ccccc1	-3	nt	0	-3	-46
CCN(c1ccc(NC(=O)COC(=O)CCc2cc(OC)c(OC)c(OC)c2)cc1)C(C)C	1	59*	-6	-7	-11
COc1cccc(CNC(=O)CCSCc2ccccc2F)c1	-8	26	2	-1	-29
COc1ccc(OC)c(Cc2nnc(CCC(=O)NC3C4CC5CC(C4)CC3C5)o2)c1 (centres undefined)	-9	-4	1	1	6
O=C(CCc1nc2ccccc2[nH]c1=O)N/N=C/c1ccccc1	-22	16	0	-10	-16
CC(C)N(C)CCOC(=O)C1COc2ccccc2O1 (centres undefined)	-4	23	nt	-7	-17
Nc1ccc(N2CCN(C(=O)c3cccs3)CC2)cc1	13	61*	15	-7	-91
CC(=O)Nc1ccc(S(=O)(=O)NCc2ccccn2)cc1	6	4	0	-5	91*
Cc1ccc2sc(N(CCCN(C)C)C(=O)c3nc4ccccc4s3)nc2c1C	21	23	10	32*	8
Cc1cc(C)c2c(=O)n(CC(=O)NC3CCCC3)sc2n1	-2	21	nt	42*	-145
COC(=O)c1cc2c(-c3ccccc3)cc3ccccn3c-2c1C(=O)OC	-35	-10	0	53*	-62
Cc1cc(C(=O)COC(=O)c2ccc(CO)cc2)c(C)n1CC1COc2ccccc2O1 (centres undefined)	-24	5	-1	-80	-38
O=C(N/N=C/C(Cl)=C/c1ccc([N+](=O)[O-])cc1)C(=O)Nc1ccccc1C(=O)O	12	56*	nt	-21	-1
CCOC(=O)CNC(=O)CSc1nnc(NC(=O)c2ccccc2Cl)s1	-2	-3	0	-16	-20
O=C(NC(=S)Nc1ccc(S(=O)(=O)Nc2nccs2)cc1)c1ccccc1	-5	13	-1	-11	-2
COC(=O)c1ccc(C(=O)OC)c(NC(=S)N2CCN(c3ccccn3)CC2)c1	0	10	7	-7	-35
COCCCNCC(=O)c1c(N)n(Cc2ccccc2)c(=O)n(C)c1=O	75*	37	0	-7	35
SMILES	14-3-3 Bad PPI	Mcl1 Noxa PPI	Bim-Mcl-1	p47phox inh	Mcl1-Bid inh
O=C(Nc1nc2ccccc2s1)c1cc(-c2ccco2)nc2ccccc12	15	59*	-3	2	63*
COc1ccc(CN(C)CCc2ccccn2)cc1OC	63	34	-1	-7	46
O=C1NCCCC2c3cc(O)c4ccccc4c3OC12N1CCCCC1 (centres undefined)	-11	78*	5	30*	0
O=C(O)Cc1sc(Nc2ccc(Cl)cc2)nc1-c1cccs1	8	73*	-6	-101	-27
CC(=O)c1ccc2c(c1)C1C=CCC1C(C(=O)O)N2 (centres undefined)	65	74*	3	6	-47
COc1cccc(N=Nc2c(=O)[nH]n3c(=O)c4c([nH]c23)CCC4)c1	12	40	0	-5	-102
NS(=O)(=O)c1ccc(CCNC(=O)C(=O)c2c[nH]c3ccccc23)cc1	-3	7	-4	-9	99*
CC(C)(C)c1ccc(-c2nnc(SCC(=O)c3ccc4c(c3)OCCO4)o2)cc1	87*	8	-1	-9	-26
Cc1ccc(Cn2c(=O)sc3ccccc3c2=O)cc1	-3	9	-1	-9	-9
O=C(O)c1cc(-c2cc3ccccc3o2)nn1-c1ccccc1	6	9	-2	-5	4
Cc1nc2ccc(S(=O)(=O)NC(C(=O)NCc3ccco3)C(C)C)cc2s1 (centres undefined)	1	-6	-3	121*	-14
CC1CCCCC1NC(=O)CC1Oc2ccccc2NC1=O (centres undefined)	-2	-16	nt	-3	52*
O=C(O)c1ccn(Cn2cnc3ccccc32)n1	76*	22	0	8	3
COC(=O)[C@@]1(Cc2ccc(F)cc2)[C@H]2c3cc(C(=O)N4CCCC4)n(CCc4ccc(O)c(O)c4)c3C[C@H]2CN1C(=O)c1ccccc1	-5	65*	17	-31	-7
O=C(CN1C(=O)COc2ccccc21)N(Cc1ccc2c(c1)OCO2)CC1CCCO1 (centres undefined)	-7	-3	-4	-6	100*
O=C(Nc1ccc(S(=O)(=O)Nc2ncccn2)cc1)c1nn(Cc2ccccc2)c(=O)c2ccccc12	3	-2	nt	-173	-37
N#Cc1c(C(F)(F)F)cc(-c2ccccc2)nc1SCC(=O)Nc1sc2c(c1C#N)CCC2	-5	nt	-4	-30	-2
COc1ccc(C2NC(=S)NC3=C2CCc2cc(OC)ccc23)cc1 (centres undefined)	-6	11	-3	-13	-113
CCCCCCn1nc(C(=O)Nc2nc3c(s2)CCCC3)c2ccccc2c1=O	16	25	45*	3	10
C=C1[C@@H](OC(C)=O)CC[C@]2(C)[C@@H]1C[C@@H]1C[C@H](OC(C)=O)C(C)=C([C@@H](OC(C)=O)[C@@H]2OC(C)=O)C1(C)C	0	2	nt	-1	-1
CCCOc1ccc(/C(O)=C2\C(=O)C(=O)N(CCCOC)C23C(=O)N(C)c2ccccc23)cc1 (centres undefined)	70*	-9	3	1	-1
COC(=O)/C(=C1/Oc2ccc(C)cc2S1)C(F)(F)F	-6	-11	-9	-7	-17
O=C(COc1ccccc1)NC(=S)Nc1cccc([N+](=O)[O-])c1	-25	5	-2	-13	-13
O=C1NC(=O)/C(=C\c2ccc(O)cc2O)S1	87*	95*	2	-16	-41
Cc1cccc(OCc2nnc(SCC(=O)Nc3cccc(C(=O)N4CCOCC4)c3)n2C)c1	8	14	-3	-4	-21
Cc1cccc(NC2=CC(=O)CC(C)(C)C2)c1C	-3	6	-2	9	0
COc1cccc(N2C(=O)C(Cc3c[nH]c4ccccc34)NC2=S)c1 (centres undefined)	-5	6	-3	-16	-28
